Test results from the supplement of paper PMC9262897, “Low-cost anti-mycobacterial drug discovery using engineered E. coli” (Nature Communications, 2022).
Where a name gives a salt, the structure may show the parent alone. ± gives the standard deviation of the averaged measurements.

Legend:
Experiment in all cases: growth (OD600 after 10 h); higher = more growth (less inhibition)
[1] = test system: E. coli TESEC Alr+ wild-type control; conditions: compound 0.1 mM; raw OD600 reference: median of DMSO wells 0.241, cell-free background 0.041
Method: (§1)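 TESEC Mtb Alr E. coli, or the Alr+ wild-type control, in 384-well plates with Prestwick library compounds at 0.1 mM and 1% DMSO, across arabinose induction levels of 1E3 to 1E7 nM. Growth is read as OD600 after 10 h at 37 °C in triplicate biological replicates.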

E. coli TESEC Mtb Alr [2] = conditions: compound 0.1 mM
Method: as §1

E. coli TESEC Mtb Asd = conditions: compound 0.1 mM
Method: (§2)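 TESEC E. coli strains in which the native enzyme is deleted and replaced by arabinose-inducible Mtb Asd, DapB, CysH or TrpD, each grown in its selective medium. Strains were screened against the Prestwick library at 0.1 mM and 1% DMSO in 384-well format at low and high arabinose induction. Growth is read as OD600 after 10 h in triplicate.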

E. coli TESEC Mtb DapB = conditions: compound 0.1 mM
Method: as §2

[3] = test system: E. coli TESEC Alr+ wild-type control; conditions: compound 0.1 mM; raw OD600 reference: median of DMSO wells 0.49, cell-free background 0.052
Method: (§3)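 TESEC Mtb Alr E. coli (ΔaraC ΔtolC ΔentC Δalr ΔdadX, arabinose-inducible Mtb Alr) or the Alr+ wild-type control strain, grown in defined M9-fructose medium without D-alanine in 96-well plates with Prestwick library compounds at 0.1 mM and 1% DMSO. Low Alr induction is 0.1 µM arabinose and high induction is 10 mM arabinose.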

E. coli TESEC Mtb Alr [4] = conditions: compound 0.1 mM; remark: listed apart in the source
Method: as §3

[5] = arabinose 1000 nM, raw OD600 reference: median of DMSO wells 0.294, cell-free background 0.041
[6] = arabinose 10000 nM, raw OD600 reference: median of DMSO wells 0.264, cell-free background 0.041
[7] = arabinose 100000 nM, raw OD600 reference: median of DMSO wells 0.201, cell-free background 0.041
[8] = arabinose 1000000 nM, raw OD600 reference: median of DMSO wells 0.193, cell-free background 0.041
[9] = arabinose 10000000 nM, raw OD600 reference: median of DMSO wells 0.146, cell-free background 0.041
[10] = arabinose induction (level): High, raw OD600 reference: median of DMSO wells 0.331, cell-free background 0.041
[11] = arabinose induction (level): Low, raw OD600 reference: median of DMSO wells 0.417, cell-free background 0.041
[12] = arabinose induction (level): High, raw OD600 reference: median of DMSO wells […], cell-free background 0.041
[13] = arabinose induction (level): Low, raw OD600 reference: median of DMSO wells 0.227, cell-free background 0.041
[14] = arabinose 100 nM, raw OD600 reference: median of DMSO wells 0.413, cell-free background 0.052
[15] = arabinose 10000000 nM, raw OD600 reference: median of DMSO wells […], cell-free background 0.052

| SMILES | growth [1] | growth (E. coli TESEC Mtb Alr [2]; [5]) | growth (E. coli TESEC Mtb Alr [2]; [6]) | growth (E. coli TESEC Mtb Alr [2]; [7]) | growth (E. coli TESEC Mtb Alr [2]; [8]) | growth (E. coli TESEC Mtb Alr [2]; [9]) | growth (E. coli TESEC Mtb Asd; [10]) | growth (E. coli TESEC Mtb Asd; [11]) | growth (E. coli TESEC Mtb DapB; [12]) | growth (E. coli TESEC Mtb DapB; [13]) | growth [3] | growth (E. coli TESEC Mtb Alr [4]; [14]) | growth (E. coli TESEC Mtb Alr [4]; [15]) |
| --- | --- | --- | --- | --- | --- | --- | --- | --- | --- | --- | --- | --- | --- |
| COc1ccc(C[C@@H]2c3cc(OC)c(OC)cc3CC[N@+]2(C)CCC(=O)OCCCCCOC(=O)CC[N@@+]2(C)CCc3cc(OC)c(OC)cc3[C@H]2Cc2ccc(OC)c(OC)c2)cc1OC [Cisatracurium besylate] | 0.188 ± 0.0083 | 0.307 ± 0.0083 | 0.242 ± 0.014 | 0.166 ± 0.0072 | 0.119 ± 0.0042 | 0.156 ± 0.0018 | 0.307 ± 0.04 | 0.414 ± 0.032 | 0.168 ± 0.022 | 0.209 ± 0.021 | 0.497 ± 0.054 | 0.411 ± 0.0072 | 0.304 ± 0.0097 |
| Nc1nc2[nH]cc(CCc3ccc(C(=O)N[C@@H](CCC(=O)O)C(=O)O)cc3)c2c(=O)[nH]1 [Pemetrexed disodium] | 0.258 ± 0.0062 | 0.303 ± 0.017 | 0.274 ± 0.019 | 0.218 ± 0.029 | 0.184 ± 0.0046 | 0.156 ± 0.0069 | 0.281 ± 0.0067 | 0.405 ± 0.063 | 0.19 ± 0.019 | 0.231 ± 0.013 | 0.56 ± 0.081 | 0.416 ± 0.013 | 0.32 ± 0.012 |
| CCN(Cc1ccncc1)C(=O)C(CO)c1ccccc1 (stereo not drawn) [Tropicamide] | 0.24 ± 0.0069 | 0.308 ± 0.02 | 0.266 ± 0.0032 | 0.212 ± 0.027 | 0.174 ± 0.0051 | 0.158 ± 0.0048 | 0.289 ± 0.021 | 0.416 ± 0.022 | 0.19 ± 0.0057 | 0.249 ± 0.054 | 0.527 ± 0.08 | 0.413 ± 0.013 | 0.33 ± 0.0058 |
| CS(=O)(=O)c1ccc(C2=C(c3ccccc3)C(=O)OC2)cc1 [Rofecoxib] | 0.182 ± 0.012 | 0.2483 ± 0.0006 | 0.242 ± 0.019 | 0.184 ± 0.037 | 0.151 ± 0.008 | 0.144 ± 0.011 | 0.336 ± 0.1 | 0.362 ± 0.097 | 0.205 ± 0.0062 | 0.213 ± 0.009 | 0.455 ± 0.041 | 0.409 ± 0.015 | 0.302 ± 0.041 |
| CC(=O)/N=c1/sc(S(N)(=O)=O)nn1C [Methazolamide] | 0.247 ± 0.0057 | 0.301 ± 0.019 | 0.266 ± 0.0036 | 0.198 ± 0.019 | 0.193 ± 0.0042 | 0.138 ± 0.01 | 0.342 ± 0.034 | 0.447 ± 0.02 | 0.207 ± 0.013 | 0.228 ± 0.01 | 0.438 ± 0.049 | 0.397 ± 0.012 | 0.348 ± 0.027 |
| CN1CCN(CCCN2c3ccccc3Sc3ccc(S(=O)(=O)N(C)C)cc32)CC1 [Thioproperazine dimesylate] | 0.181 ± 0.0045 | 0.165 ± 0.0059 | 0.196 ± 0.0078 | 0.195 ± 0.0039 | 0.106 ± 0.0049 | 0.173 ± 0.0023 | 0.171 ± 0.017 | 0.246 ± 0.049 | 0.2 ± 0.024 | 0.249 ± 0.0047 | 0.409 ± 0.041 | 0.404 ± 0.0053 | 0.232 ± 0.0024 |
| CCC(=O)OCC(=O)[C@@]1(OC(=O)CC)[C@@H](C)C[C@H]2[C@@H]3CCC4=CC(=O)C=C[C@]4(C)[C@@]3(Cl)[C@@H](O)C[C@@]21C [Beclomethasone dipropionate] | 0.216 ± 0.0072 | 0.31 ± 0.028 | 0.28 ± 0.018 | 0.179 ± 0.013 | 0.12 ± 0.013 | 0.167 ± 0.0041 | 0.246 ± 0.032 | 0.3 ± 0.031 | 0.22 ± 0.0053 | 0.248 ± 0.035 | 0.499 ± 0.027 | 0.442 ± 0.0072 | 0.247 ± 0.018 |
| CN(C)/N=N/c1[nH]cnc1C(N)=O [Dacarbazine] | 0.211 ± 0.0036 | 0.259 ± 0.0098 | 0.219 ± 0.012 | 0.197 ± 0.036 | 0.136 ± 0.0025 | 0.151 ± 0.0043 | 0.278 ± 0.036 | 0.362 ± 0.12 | 0.181 ± 0.012 | 0.213 ± 0.033 | 0.51 ± 0.11 | 0.405 ± 0.013 | 0.296 ± 0.024 |
| COc1ccc2[nH]c([S+]([O-])Cc3ncc(C)c(OC)c3C)nc2n1 (stereo not drawn) [Tenatoprazole] | 0.202 ± 0.008 | 0.192 ± 0.0066 | 0.227 ± 0.012 | 0.128 ± 0.0093 | 0.0829 ± 0.0019 | 0.134 ± 0.0048 | 0.388 ± 0.031 | 0.379 ± 0.065 | 0.184 ± 0.0083 | 0.201 ± 0.017 | 0.35 ± 0.01 | 0.397 ± 0.013 | 0.196 ± 0.035 |
| CC1(O)CCOC(=O)C1 (stereo not drawn) [Mevalonic-D, L acid lactone] | 0.244 ± 0.0056 | 0.304 ± 0.017 | 0.271 ± 0.0041 | 0.186 ± 0.019 | 0.203 ± 0.0065 | 0.141 ± 0.0074 | 0.269 ± 0.027 | 0.402 ± 0.022 | 0.183 ± 0.011 | 0.206 ± 0.024 | 0.506 ± 0.11 | 0.394 ± 0.03 | 0.349 ± 0.015 |
| CC1CC(OC(=O)C(O)c2ccccc2)CC(C)(C)N1C (stereo not drawn) [Eucatropine hydrochloride] | 0.245 ± 0.0073 | 0.326 ± 0.015 | 0.282 ± 0.0064 | 0.194 ± 0.0092 | 0.191 ± 0.0054 | 0.156 ± 0.0098 | 0.479 ± 0.008 | 0.432 ± 0.065 | 0.199 ± 0.033 | 0.227 ± 0.024 | 0.444 ± 0.029 | 0.402 ± 0.014 | 0.36 ± 0.016 |
| Cc1ncc(C[n+]2csc(CCO)c2C)c(N)n1 [Thiamine hydrochloride] | 0.246 ± 0.0087 | 0.295 ± 0.0076 | 0.251 ± 0.0027 | 0.174 ± 0.014 | 0.185 ± 0.0064 | 0.129 ± 0.0017 | 0.354 ± 0.062 | 0.418 ± 0.062 | 0.227 ± 0.024 | 0.217 ± 0.015 | 0.451 ± 0.011 | 0.42 ± 0.0059 | 0.362 ± 0.02 |
| COc1ccc(OC)c(C(O)CNC(=O)CN)c1 (stereo not drawn) [Midodrine hydrochloride] | 0.243 ± 0.0087 | 0.291 ± 0.0075 | 0.281 ± 0.0091 | 0.204 ± 0.02 | 0.186 ± 0.0048 | 0.141 ± 0.0067 | 0.4 ± 0.017 | 0.505 ± 0.02 | 0.188 ± 0.0075 | 0.25 ± 0.046 | 0.482 ± 0.043 | 0.424 ± 0.0079 | 0.341 ± 0.008 |
| O=C(CCCN1CCC(O)(c2ccc(Cl)cc2)CC1)c1ccc(F)cc1 [Haloperidol] | 0.216 ± 0.0039 | 0.265 ± 0.012 | 0.273 ± 0.0054 | 0.192 ± 0.015 | 0.172 ± 0.0034 | 0.14 ± 0.0019 | 0.395 ± 0.047 | 0.452 ± 0.028 | 0.187 ± 0.0073 | 0.248 ± 0.034 | 0.354 ± 0.006 | 0.4348 ± 0.0041 | 0.239 ± 0.012 |
| CO[C@H]1/C=C/O[C@@]2(C)Oc3c(C)c(O)c4c(O)c(c5c(nc6cc(C)ccn65)c4c3C2=O)NC(=O)/C(C)=C\C=C\[C@H](C)[C@H](O)[C@@H](C)[C@@H](O)[C@@H](C)[C@H](OC(C)=O)[C@@H]1C [Rifaximin] | 0.044 ± 0.0038 | 0.0438 ± 0.0029 | 0.0409 ± 0.0005 | 0.0411 ± 0.00017 | 0.0418 ± 0.0021 | 0.0439 ± 0.0024 | 0.0569 ± 0.001 | 0.054 ± 0.0016 | 0.103 ± 0.089 | 0.0515 ± 0.0028 | 0.0531 ± 0.00076 | 0.05527 ± 0.00047 | 0.0526 ± 0.00044 |
| Nc1ccc(S(=O)(=O)NC(=O)c2ccccc2)cc1 [Sulfabenzamide] | 0.256 ± 0.012 | 0.321 ± 0.023 | 0.254 ± 0.005 | 0.221 ± 0.022 | 0.172 ± 0.0025 | 0.156 ± 0.0061 | 0.402 ± 0.12 | 0.409 ± 0.033 | 0.221 ± 0.016 | 0.245 ± 0.018 | 0.43 ± 0.0081 | 0.4062 ± 0.0031 | 0.334 ± 0.025 |
